The values that follow come from PubChem BioAssay (EPA / NIEHS).

Experiment [1] is described as follows: CCTE_Harrill_HTTr_Viability_MCF7: CCTE's 6-hour Cell Viability Assessment for the High-Throughput Transcriptomics (HTTr) Platform, in MCF-7 cells cultured in DMEM + 10% fetal bovine serum, Harrill Lab (AID 2284010). Put shortly: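 Propidium iodide exclusion, imaged by high-content analysis, gauged viability after a six-hour exposure across eight concentrations. Cells were MCF-7 grown in DMEM with 10% fetal bovine serum; fits run in both directions against DMSO.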

Experiment [2] is described as follows: CCTE_Shafer_MEA_dev_firing_rate_mean: CCTE's Neural Network Formation Assay for Mean Firing Rate, Shafer Lab (AID 2284031).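 On AC50: curve fitted for loss of firing so AC50 reflects decreased mean firing rate.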 Put shortly:
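Spike frequency (spikes/recording length, averaged over active electrodes) was recorded on days 5, 7, 9 and 12 and collapsed to AUC; rat cortical cultures received compound continuously over 12 days of network development.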

Experiment [3] can be described thus: CCTE_Shafer_MEA_dev_per_burst_spike_percent: CCTE's Neural Network Formation Assay for Percent of Spikes in a Burst, Shafer Lab (AID 2284032).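 On AC50: fitted as a decrease in burst spike percentage below DMSO baseline.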 A digest of the protocol: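 Value is trapezoidal AUC over recordings on days 5, 7, 9 and 12 of the well-mean fraction of spikes falling in single-electrode bursts; rat cortical cultures exposed continuously from plating, treatment renewed DIV 5 and 9, fitted downward against DMSO.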

The nature of experiment [4]: CCTE_Shafer_MEA_dev_active_electrodes_number: CCTE's Neural Network Formation Assay for Number of Active Electrodes, Shafer Lab (AID 2284040; active means hit-call score of the fitted dose curve at least 0.9, where 1 is the maximum;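 on AC50: potency for loss of active electrodes versus DMSO so lower counts are hits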). Put shortly: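 Counts electrodes per well firing at least 5 spikes/min, recorded on days 5, 7, 9 and 12 in rat cortical cultures dosed continuously from plating (treatment refreshed DIV 5, 9). Value is the area under the curve over recordings, fitted downward relative to DMSO.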

Experiment [5] can be described thus: CCTE_Shafer_MEA_dev_burst_rate: CCTE's Neural Network Formation Assay for Burst Rate, Shafer Lab (AID 2284042).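 On AC50: potency for loss of burst rate below DMSO control.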 Put shortly:
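Primary rat cortical neurons on PEI-coated 48-well MEA plates (laminin added with cells at plating) (16 electrodes/well), exposed from plating to day 12, dosing renewed at DIV 5 and 9. Burst rate averaged over active electrodes, recorded DIV 5, 7, 9, 12, summarized as AUC; loss versus DMSO.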

Experiment [6] in a line: CCTE_Shafer_MEA_dev_bursting_electrodes_number: CCTE's Neural Network Formation Assay for Number of Bursting Electrodes, Shafer Lab (AID 2284043; active means hit-call score of the fitted dose curve at least 0.9, where 1 is the maximum;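 on AC50: potency is for loss of bursting electrodes relative to DMSO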). A digest of the protocol:
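Counted: electrodes with burst rate ≥1 per 2 min in each well. Cells: primary rat cortex, 1.5 x 10^5/well, on 16-electrode MEA wells. Exposure: DIV 0–12, compound renewed DIV 5 and 9. Recording days 5, 7, 9, 12; AUC vs DMSO baseline.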

A short description of experiment [7]: CCTE_Shafer_MEA_dev_per_burst_interspike_interval: CCTE's Neural Network Formation Assay for Burst Interspike Interval, Shafer Lab (AID 2284044).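 On AC50: potency for a decrease of within-burst interspike interval below DMSO level.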 A digest of the protocol: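 Rat cortical primary cultures, 16 electrodes/well; compound from plating, renewed with full media change DIV 5 and 9. Spikes via adaptive detector; per-burst ISI well-mean over active bursting electrodes; AUC of DIV 5/7/9/12 recordings; loss-direction fit vs DMSO.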

A short description of experiment [8]: CCTE_Shafer_MEA_dev_burst_duration_mean: CCTE's Neural Network Formation Assay for Mean Burst Duration, Shafer Lab (AID 2284045).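 On AC50: curve fitted for loss meaning shorter burst duration than DMSO.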 Put shortly:
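Network-formation assay in primary rat cortical neurons; treatment spans twelve days of development. Mean burst duration per well is integrated by trapezoidal AUC and fitted in the loss-of-signal direction against DMSO baseline.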

Experiment [9] in a line: CCTE_Shafer_MEA_dev_interburst_interval_mean: CCTE's Neural Network Formation Assay for Mean Interburst Interval, Shafer Lab (AID 2284046).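 Further: well-mean interburst interval of bursting electrodes as AUC over four recording days; curve fitted for decrease in interburst interval relative to DMSO.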 A digest of the protocol:
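Recordings on days 5, 7, 9 and 12 give well-mean interburst interval across actively bursting electrodes, summarized as area under the curve. Cultures: rat cortical neurons, continuous exposure from day 0, compound renewed at feeds; decrease analyzed versus DMSO.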

The nature of experiment [10]: CCTE_Shafer_MEA_dev_inter_network_spike_interval_mean: CCTE's Neural Network Formation Assay for Mean Inter-network Spike Interval, Shafer Lab (AID 2284047).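 On AC50: potency for a decrease in mean inter-network spike interval below DMSO.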 Put shortly: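 Primary rat cortical neurons on 16-electrode MEA wells, exposed from plating day 0 through DIV 12, compound renewed at DIV 5 and 9 media changes. Mean interval between network-spike peaks recorded DIV 5, 7, 9, 12; collapsed as trapezoidal AUC, fitted downward versus DMSO.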

Experiment [11] is described as follows: CCTE_Shafer_MEA_dev_network_spike_number: CCTE's Neural Network Formation Assay for Number of Network Spikes, Shafer Lab (AID 2284048).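 Further: synchronized bursts across electrodes counted on days 5 7 9 12 and integrated as AUC.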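 On AC50: fit as a loss of signal meaning fewer network spikes than DMSO.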 A digest of the protocol: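 Extracellular recordings from 16-electrode wells track network formation in rat cortical cultures under continuous treatment from plating. The endpoint is network spike number, expressed as AUC across DIV 5–12 relative to DMSO vehicle.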

Experiment [12] can be described thus: CCTE_Shafer_MEA_dev_network_spike_peak: CCTE's Neural Network Formation Assay for Mean Number of Electrodes in Network Spike, Shafer Lab (AID 2284049).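 On AC50: fitted for loss of signal meaning fewer electrodes in network spikes than DMSO.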 Put shortly: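 Continuous 12-day exposure of rat cortical cultures, starting at plating, on MEA plates. Endpoint: electrodes participating in network-spike peaks, AUC across DIV 5–12, DMSO as negative control.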

The nature of experiment [13]: CCTE_Shafer_MEA_dev_spike_duration_mean: CCTE's Neural Network Formation Assay for Mean Spike Duration, Shafer Lab (AID 2284051).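 On AC50: potency for a decrease in mean network spike duration versus DMSO.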 Put shortly:
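Primary rat cortical neurons on 16-electrode MEA wells (PEI-coated, laminin in plating drop), exposed from plating through DIV 12 with compound renewed at DIV 5 and 9. Mean network-spike duration recorded DIV 5, 7, 9, 12; trapezoidal AUC across days, DMSO baseline.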

Experiment [14] can be described thus: CCTE_Shafer_MEA_dev_network_spike_duration_std: CCTE's Neural Network Formation Assay for Standard Deviation of Network Spike Duration, Shafer Lab (AID 2284052).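 Further: area under curve of spike duration SD across recording days 5 to 12; hits are decreases in network spike duration SD versus DMSO vehicle.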 Put shortly: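 Primary rat cortical neurons on PEI-coated 16-electrode MEA wells, exposed from plating day 0 through day 12 with compound renewed at DIV 5 and 9. Network spike duration SD recorded on days 5, 7, 9, 12, collapsed as trapezoidal AUC; loss-of-signal fit versus DMSO.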

Experiment [15] can be described thus: CCTE_Shafer_MEA_dev_per_network_spike_spike_number_mean: CCTE's Neural Network Formation Assay for Mean Number of Spikes in a Network Spike, Shafer Lab (AID 2284053). A digest of the protocol:
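Primary rat cortical neurons on 48-well, 16-electrode MEA plates were exposed from plating to DIV 12, with dosing renewed on DIV 5 and 9. Spikes per network spike (0.05 s peak window) were recorded on DIV 5, 7, 9 and 12 and collapsed as trapezoidal AUC versus DMSO.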

Experiment [16] is described as follows: CCTE_Shafer_MEA_dev_per_network_spike_spike_percent: CCTE's Neural Network Formation Assay for Percent of Spikes in a Network Spike, Shafer Lab (AID 2284054). A digest of the protocol:
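Developing networks of rat cortical neurons are dosed at day 0 and recorded extracellularly four times up to day 12. The endpoint is the area under the curve of percent spikes in network spikes, fitted in the negative direction relative to DMSO.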

The nature of experiment [17]: CCTE_Shafer_MEA_dev_mutual_information_norm: CCTE's Neural Network Formation Assay for Mutual Information Normalization, Shafer Lab (AID 2284091).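 On AC50: mutual information between electrodes summarised as area under curve across four recording days; potency is for a decrease in mutual information relative to DMSO.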 Put shortly:
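Exposure of primary rat cortical neurons began at plating and ran to DIV 12, with full media and treatment renewal after DIV 5 and 9 recordings. Mutual information AUC (DIV 5–12) was analysed for loss versus DMSO.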

The nature of experiment [18]: CCTE_Shafer_MEA_dev_correlation_coefficient_mean: CCTE's Neural Network Formation Assay for Mean Correlation Coefficient, Shafer Lab (AID 2284093).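 On AC50: well mean pairwise spike train correlation integrated as AUC over recording days 5 to 12; potency fitted for loss of correlation relative to DMSO vehicle wells.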 Put shortly: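 Spontaneous activity recorded on days 5, 7, 9 and 12 post-plating; pairwise spike correlations are averaged across active electrodes and collapsed to an area-under-curve. Rat cortical cultures are dosed from plating through 12 days, with compound renewed at media changes.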

Experiment [19] can be described thus: CCTE_Shafer_MEA_dev_LDH: CCTE's Lactate Dehydrogenase Assay for Cytotoxicity in the Neural Network Formation Assay, Shafer Lab (AID 2284068; active means hit-call score of the fitted dose curve at least 0.9, where 1 is the maximum;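 further: exposure for twelve days from plating with re-dosing on DIV 5 and 9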). Put shortly: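 Primary rat cortical neurons were plated on PEI/laminin MEA plates and exposed from day 0 for twelve days, with compound renewed at DIV 5 and 9. Cytotoxicity was determined by spectrophotometric LDH assay relative to DMSO.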

Inconclusive results are not listed. A structure can be active in one record and inactive in another. Calls of active or inactive are those of the source. How the source made its calls, unless noted: active means hit-call score of the fitted dose curve at least 0.9, where 1 is the maximum; inactive means score below 0.9. Starred links: 1 amine or outer side, 2 acyl side, 3 side chain; linkers in the order of their positions; H or OH if unused. Positions of bridges follow the written chain, without caps; N, C: chain ends. Non-standard residues stand in square brackets, D forms with d. Residues, ends and D or L forms follow the SMILES beside them. Adda = CO[C@@H](Cc1ccccc1)[C@@H](C)/C=C(C)/C=C/[C@H](N[*:1])[C@H](C)C(=O)[*:2]; dAsp(3S-Me) = C[C@H](C(=O)[*:3])[C@@H](N[*:1])C(=O)[*:2]; d(γGlu) = O=C(O)[C@@H](CCC(=O)[*:2])N[*:1]; NMeDha = C=C(NC)C(=O)O

Turning to `COP(=S)(Oc1cc(Cl)c(Br)cc1Cl)c1ccccc1` (configuration not stated), the result in experiment [1] was inactive.

As for `C=C1C(=O)N[C@H](C)C(=O)N[C@H](CC(C)C)C(=O)N[C@@H](C(=O)O)[C@H](C)C(=O)N[C@@H](CCCN=C(N)N)C(=O)N[C@@H](/C=C/C(C)=C/[C@H](C)[C@H](Cc2ccccc2)OC)[C@H](C)C(=O)N[C@@H](C(=O)O)CCC(=O)N1C` (R[Adda][d(γGlu)][NMeDha][dA][dL][dAsp(3S-Me)]-OH; lactam N-7), the outcome in [1] was inactive.

Take `C[C@H](N)Cc1ccccc1`: the outcome in experiment [2], in [3], in [4], in experiment [5], in [6] and in experiment [7] was inactive. Moreover, the result in [8], in experiment [9], in [10], in experiment [11], in experiment [12] and in experiment [13] was inactive. The compound was called inactive in experiment [14], in [15], in experiment [16], in experiment [17] and in [18].

The term AC50 denotes the concentration giving half of the maximal activity seen. Take `CCOP(=S)(OCC)SCS(=O)C(C)(C)C` (configuration not stated): the result in [2], in [3], in [4], in experiment [5], in [6] and in [7] was inactive. In addition, the compound was called inactive in [8], in experiment [9], in experiment [10], in experiment [11], in [13] and in experiment [14]. Further, the compound was classed as inactive in [15], in experiment [16], in experiment [19], in experiment [17] and in experiment [18]. In addition, in experiment [12], the half-maximal activity concentration (AC50) is 555 nM (active).

Take `C/C(=C/C=C/[C@@H](C)C(=O)O)[C@H]1CN[C@H](C(=O)O)[C@H]1CC(=O)O`: the concentration at half-maximal activity (AC50) was 68 nM (active) in experiment [2]; 2060 nM (active) in [3]; 970 nM (active) in experiment [4]; 131 nM (active) in experiment [5]; 1280 nM (active) in [6]; 1330 nM (active) in experiment [7]. Moreover, the concentration at half-maximal activity (AC50) was 992 nM (active) in experiment [8]; 32.2 nM (active) in [9]; 160 nM (active) in experiment [10]; 21.8 nM (active) in experiment [11]; 1830 nM (active) in experiment [12]; 1130 nM (active) in experiment [13]. In addition, the concentration at half-maximal activity (AC50) in experiment [14] is 259 nM (active); in [15], 1050 nM (active); in experiment [16], 2330 nM (active); in [19] it was 6750 nM (active); in experiment [17], 50.7 nM (active); in [18], 1560 nM (active). Moreover, the result in experiment [2], in [3], in [4], in experiment [5], in experiment [6] and in experiment [7] was inactive. In addition, the outcome in experiment [8], in [9], in experiment [10], in experiment [11], in experiment [12] and in [13] was inactive. Further, the call in experiment [14], in [15], in experiment [16], in experiment [17] and in experiment [18] was inactive.
